In PubChem BioAssay AID798 (PCMD, 2007):
The whole screen tested about 220,000 compounds, of which about 300 (0.14%) were called active. Only a selection was taken, and actives are over-represented in it overall. Unmarked numbers belong to inactive results.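 The calls were made as follows: active = inhibition of at least 40%; inactive = inhibition below 40%.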 Where a SMILES comes first, the peptide text is derived from it. The star is where a group is joined. OPac = O=C(CO*)c1ccccc1; Bz = O=C(c1ccccc1)*

What follows are compounds tested against Coagulation factor XI (Homo sapiens) (UniProt P03951) (assay: human FXIa protease inhibitors, primary screen, biochemical, 1536-well (AID 798;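 also: fluorescence of freed AMC excited at 355 nm; 0% = enzyme without compound and 100% = no enzyme blank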)). Settings: purified FXIa, Boc-Glu-Ala-Arg-AMC fluorogenic substrate; at 5 µM; hits give high values.
Chain of Coagulation factor XI (Homo sapiens) (P03951 19-387 limits assumed): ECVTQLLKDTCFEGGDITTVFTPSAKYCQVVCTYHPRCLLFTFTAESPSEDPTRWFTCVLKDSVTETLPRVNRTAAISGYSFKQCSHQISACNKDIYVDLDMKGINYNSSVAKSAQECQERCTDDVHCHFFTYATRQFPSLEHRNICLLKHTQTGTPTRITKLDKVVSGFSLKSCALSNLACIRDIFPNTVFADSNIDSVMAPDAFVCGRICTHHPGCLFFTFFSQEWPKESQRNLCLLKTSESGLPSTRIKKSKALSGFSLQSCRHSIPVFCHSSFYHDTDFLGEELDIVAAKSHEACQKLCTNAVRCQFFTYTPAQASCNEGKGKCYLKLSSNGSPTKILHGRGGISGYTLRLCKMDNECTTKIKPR
Chain of Coagulation factor XI (Homo sapiens) (P03951 388-625 limits assumed): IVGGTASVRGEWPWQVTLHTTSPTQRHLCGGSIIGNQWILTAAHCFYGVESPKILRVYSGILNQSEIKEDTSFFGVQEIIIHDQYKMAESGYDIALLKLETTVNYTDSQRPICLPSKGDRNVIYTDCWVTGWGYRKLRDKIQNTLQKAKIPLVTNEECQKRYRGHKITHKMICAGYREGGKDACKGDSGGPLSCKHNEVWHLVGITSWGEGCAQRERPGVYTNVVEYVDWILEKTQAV
In the case of `CC(C)c1nc(SCC(=O)NC(=O)NC(C)(C)C)n[nH]1`, the inhibition is reported as 1.78%.
Compound `Cn1cnc(S(=O)(=O)Nc2ccc3c(c2)OCCO3)c1` has an inhibition of 3.26%.
`CCOC(=O)COc1cc(O)c2c(=O)cc(-c3ccccc3)oc2c1` was tested, and the inhibition was 45% (active).
In the case of `O=C(CSc1ncn[nH]1)Nc1nc(-c2cccc([N+](=O)[O-])c2)cs1`, the inhibition is reported as -0.78%.
With `COc1ccccc1NC(=O)c1cc(Cl)nc2ccccc12` the inhibition was -7.34%.
`O=C(CNCc1ccc(F)cc1)Nc1ccccc1-c1ccccc1` gave an inhibition of 5.85%.
With `CCc1ccc(S(=O)(=O)Nc2ccc(C)c(NS(C)(=O)=O)c2)cc1` the inhibition was 1.46%.
`CCOC(=O)C1=C(C)N=C2c3ccccc3C(=O)C2C1c1ccc(Br)cc1` (stereo not given) gave an inhibition of 5.54%.
`Cc1ccc(C(=O)Nc2ccc(C)c(S(=O)(=O)N(C)C)c2)s1` gave an inhibition of 6.45%.
For `O=C(CNC(=O)c1ccccc1)NCC(=O)OCC(=O)c1ccccc1` (Bz-Gly-Gly-OPac), the inhibition was -1.35%.
With `Cc1ccc(C(=O)Cn2cc([N+](=O)[O-])nc2C)cc1` the inhibition was 2.54%.
`NC(=O)C1=C[C@@H](c2csc3ccccc23)C[C@@H](OCc2ccc(CO)cc2)O1` gave an inhibition of -0.4%.
In the case of `O=C1c2ccccc2C(=O)N1CCC(O)C[N+](=O)[O-]` (stereo not given), the inhibition is reported as 1.96%.
Work on `O=C(CNCCC1=CCCCC1)Nc1ccccc1N1CCCCCC1` yielded an inhibition of -2.46%.
In the case of `CC1=NN(/C(=N\c2nnc(C)s2)Nc2ccccc2)[C@H](c2ccc(C)cc2)S1`, the inhibition is reported as 0.56%.
In the case of `Cc1ccc(Cl)c(OCC(=O)NN2CCN(C)CC2)c1`, the inhibition is reported as -0.31%.
In the case of `Cc1ccc(C(=O)NNC(=O)OC(C)(C)C)c(Cl)c1`, the inhibition is reported as 8.12%.
`COCCNC(=O)C(c1ccc(O)cc1)N(C(=O)CCC(=O)Nc1nccs1)c1ccc(C)cc1` (stereo not given) gave an inhibition of 1.25%.
Compound `NC(=O)Cn1nc([N+](=O)[O-])nc1Oc1ccc(Br)cc1` has an inhibition of 0.41%.
`COc1ccccc1OCC(=O)OCn1c(SC)nnc(C)c1=O` was tested, and the inhibition was 5.82%.
With `COC(=O)c1sccc1NN1C(=O)c2ccccc2C1=O` the inhibition was 0.85%.
Compound `O=C(CCS(=O)(=O)Cc1ccccc1)Nc1ccc2c(c1)OCCO2` has an inhibition of -6.9%.
`CCC(C)(C)NC(=O)CN(Cc1cccs1)C(=O)CNS(=O)(=O)c1ccc(F)cc1` gave an inhibition of -7.45%.
For `CCOC(=O)c1nn(-c2ccccc2F)c2nc(Nc3ccccc3)cc(=O)n12`, the inhibition was -3.73%.
With `CCCCOc1ccc(C(=O)N/C(=C/C=C/c2ccccc2)C(=O)N2CCOCC2)cc1` the inhibition was 5.26%.
In the case of `CC(C)(C)NC(=O)CSC(=Nc1ccccc1F)NC#N`, the inhibition is reported as 7.8%.
`CC(C)n1c(O)c(N=Nc2ccccn2)c2ccccc21` gave an inhibition of 0.21%.
In the case of `O=C(O)c1ccccc1OCc1ccccc1Cl`, the inhibition is reported as 1.64%.
With `COc1cccc(/C=C/C(=O)Nc2ccc3c(c2)OCCO3)c1` the inhibition was -8.27%.
`CCOc1cc2c(Cl)ncnc2c(OCC)c1OCC` gave an inhibition of -5.65%.
In the case of `Cc1cccc2c1-c1sc(C(=O)NCCCN3CCc4ccccc4C3)cc1CO2`, the inhibition is reported as -4.99%.
Compound `COc1ccc(CN2C(=O)CC(Cc3ccc(C)cc3)C2=O)cc1OC` (stereo not given) has an inhibition of 16.3%.
`CN(CC(=O)Nc1ccc(F)cc1)CC(=O)Nc1ccc(Cl)c(S(=O)(=O)N2CCOCC2)c1` was tested, and the inhibition was 0.07%.
`C=CCNC(=O)c1ccc2c3n(nc2c1)-c1ccc(C)cc1CO3` showed an inhibition of 0.43%.
With `Oc1ccc2ccccc2c1N=Nc1nccs1` the inhibition was 1.08%.
For `CCCCCCCCn1c2c(c(=N)c3c1CCC3)CCCC2`, the inhibition was 1.52%.
`O=C(Nc1cccc(O)c1)c1ccc(C(=O)c2ccccc2)o1` was tested, and the inhibition was 4.5%.
Work on `CC(NC(=S)Nc1ccccc1)C1COc2ccccc2O1` (stereo not given) yielded an inhibition of 3.5%.
For `CN(CCc1ccccn1)C(=O)CCC1CCCN(Cc2ccccc2OC(F)F)C1` (stereo not given), the inhibition was -3.18%.
`CCCCCC(=O)Nc1ccc(S(=O)(=O)Nc2ccc(Cl)nn2)cc1` gave an inhibition of -12.1%.
`Cc1ccc(C2CCN(C(=S)Nc3cccc(Cl)c3)C2)cc1` (stereo not given) was tested, and the inhibition was -2.9%.
`Cc1nc2cc(NC(=O)NC3CC3)ccc2n1C` was tested, and the inhibition was -5.28%.
`COc1cc2[nH]c(=O)n(Cc3ccc(C(=O)NC4CCN(Cc5ccccc5)CC4)cc3)c(=O)c2cc1OC` showed an inhibition of -5.4%.
In the case of `O=C(CC(NC(=O)c1ccccc1)c1ccccc1)Nc1ccc(F)c(F)c1` (stereo not given), the inhibition is reported as -2.03%.
`Cc1c(Br)ccc(NC(=O)COc2ccccc2C(N)=O)c1C` was tested, and the inhibition was 3.29%.
`CN(C)C(=S)Nc1ccc(Br)cc1Cl` showed an inhibition of 1.74%.
`C/C=C(/C)C(=O)O[C@@H]1c2cc3c(c4c2[C@@]2(CO4)C(=O)C(OC)=C(OC)C=C2C[C@@H](C)[C@H]1C)OCO3` gave an inhibition of 0.96%.
In the case of `CN(C)/N=C/c1cc(Cl)cc([N+](=O)[O-])c1O`, the inhibition is reported as 2.99%.
`COc1ccc(CCNC(=O)CSc2nc(-c3ccc(OC)c(OC)c3)ccc2C#N)cc1` gave an inhibition of -0.12%.
With `CC(=O)NC1(c2ccc(F)cc2)CCN(C(=O)c2c(F)cccc2F)CC1` the inhibition was -6.45%.
In the case of `O=C(Nc1ccc(F)c([N+](=O)[O-])c1)C1CC(=O)N(Cc2ccccc2)C1` (stereo not given), the inhibition is reported as -2.12%.
`COc1ccc(/C=C/C(=O)c2ccc(OC)cc2O)cc1` was tested, and the inhibition was 2.98%.
`CN1CCc2ccccc2C1Cc1ccccc1NC(=O)c1sc2ccccc2c1Cl` (stereo not given) gave an inhibition of 2.33%.
For `COc1ccc(C(=O)N/N=c2\oc3ccccc3cc2C(N)=O)cc1`, the inhibition was 8.97%.
In the case of `Nc1c(C(=O)O)cnn1-c1ccccc1`, the inhibition is reported as 15.5%.
